Among the test systems are DU-145 prostate; K-562 leukemia; MALME-3M melanoma; MDA-MB-231 breast; RXF 393 renal; SF-268 CNS; SF-295 CNS; SF-539 CNS; UACC-257 melanoma; M14 melanoma; HCT-15 colon; HT29 colon; SNB-75 CNS; SNB-19 CNS; U251 CNS; PC-3 prostate; SK-MEL-5 melanoma; UACC-62 melanoma; LOX IMVI melanoma; SK-MEL-28 melanoma.
Common to all, as to assay: NCI-60 one-dose screen, 48 h (100 = growth as untreated, 0 = no growth, -100 = all killed)
Holding throughout (conditions): 10 µM unless noted

The structures appear in SMILES notation. This is part of a sample that, as a whole, favours compounds with a hit. Of some 83,000 tested, about 20% had one in any assay.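 Note: values are percent growth. 100 is the growth of untreated cells, values between 100 and 0 indicate rising inhibition; between -100 and 0 indicates cell death.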 Unmarked numbers belong to inactive results. Activity calls are given as the source filed them. Rule for the calls: active = growth percent below 10; inactive = the rest.

The results in this text go back to PubChem BioAssay (NCI).

As to `Cc1ccccc1/C=C1\CN(C(=O)OC(C)(C)C)C/C(=C\c2ccccc2C)C1=O`, the growth is 9.09% (active) in the assay on DU-145 prostate; 5.76% (active) in the assay with K-562 leukemia; 73.7% in the assay on MALME-3M melanoma; 42.7% in the assay on MDA-MB-231 breast; 61.1% in the assay with RXF 393 renal; 2.68% (active) with SF-268 CNS. Moreover, the growth with SF-295 CNS was 24.6%; in the assay with SF-539 CNS, 31.2%; with UACC-257 melanoma it was 74.3%; with M14 melanoma it was 30.7%; with HCT-15 colon, 1.66% (active); with HT29 colon, -26.4% (active). Besides, the growth in the assay on SNB-75 CNS is 53.4%; with SNB-19 CNS, 39.1%; in the assay on U251 CNS, 0.0873% (active); with PC-3 prostate, 21.9%; in the assay on SK-MEL-5 melanoma, 83%; in the assay on UACC-62 melanoma, 28.7%. For the same molecule, the growth was -62.4% (active) with LOX IMVI melanoma and 55.5% with SK-MEL-28 melanoma.
On to `COc1ccc(-c2csc(NC(=O)CSc3nc(-c4ccccc4)cc(=O)[nH]3)n2)cc1`, for which the growth in the assay on DU-145 prostate is 76.1%; with K-562 leukemia, 42.9%; in the assay with MALME-3M melanoma, 60.2%; in the assay with MDA-MB-231 breast, 83.5%; with RXF 393 renal it was 86.5%; with SF-268 CNS it was 77.9%. Moreover, the growth in the assay with SF-295 CNS is 53.3%; in the assay with SF-539 CNS, 78.3%; with UACC-257 melanoma it was 77.1%; in the assay with M14 melanoma it was 59.1%; in the assay with HCT-15 colon, 70.9%; in the assay with HT29 colon, 85.9%. In addition, the growth in the assay on SNB-75 CNS is 82.3%; in the assay with SNB-19 CNS it was 70.1%; in the assay with U251 CNS, 79.7%; in the assay with PC-3 prostate, 66.5%; with SK-MEL-5 melanoma, -16.5% (active); in the assay on UACC-62 melanoma, 58.7%. Further, the growth is 66% in the assay with LOX IMVI melanoma and 90.6% with SK-MEL-28 melanoma.
In the case of `CC[C@@H](C(=O)[C@@H](C)[C@@H](O)[C@H](C)[C@@H]1O[C@@H]([C@@H](CC)C(=O)NCCc2ccc(F)cc2)CC[C@@H]1C)C1O[C@]2(C=CC(=O)[C@]3(CC[C@@](C)([C@H]4CC[C@](O)(CC)[C@H](C)O4)O3)O2)[C@H](C)C[C@@H]1C` (stereo not given in full), the growth in the assay with DU-145 prostate was 50.5%; in the assay with K-562 leukemia, 17%; in the assay on MALME-3M melanoma, 36%; with MDA-MB-231 breast, 13.8%; in the assay on RXF 393 renal, 42.7%; in the assay with SF-268 CNS, 24.2%. Further, the growth in the assay with SF-295 CNS is 18.4%; with SF-539 CNS, 47.7%; in the assay on UACC-257 melanoma, 43.5%; in the assay on M14 melanoma, 25.4%; in the assay on HCT-15 colon, 29.1%; with HT29 colon, 47.2%. For the same molecule, the growth in the assay on SNB-75 CNS is 20.8%; in the assay with SNB-19 CNS, 26.2%; in the assay with U251 CNS it was 28.4%; with PC-3 prostate it was 8.72% (active); in the assay on SK-MEL-5 melanoma it was 24.6%; in the assay with UACC-62 melanoma, 26.7%. Besides, the growth with LOX IMVI melanoma was 52.8%; with SK-MEL-28 melanoma, 58.2%.
As to `C#CCOc1cccc(Nc2ncnc3c(NC(=O)C=C)cccc23)c1`, the growth is -1.57% (active) in the assay on DU-145 prostate; 5% (active) in the assay with K-562 leukemia; 31.3% with MALME-3M melanoma; 26.3% in the assay on MDA-MB-231 breast; -3.19% (active) in the assay on RXF 393 renal; 20.7% in the assay with SF-268 CNS. For the same molecule, the growth is 53.6% in the assay with SF-295 CNS; 5.67% (active) in the assay with SF-539 CNS; 33% in the assay on UACC-257 melanoma; 19.9% in the assay with M14 melanoma; 21.3% with HCT-15 colon; 5.3% (active) with HT29 colon. The growth in the assay with SNB-75 CNS was 23%; in the assay with SNB-19 CNS, 28.1%; in the assay on U251 CNS, 24.7%; in the assay with PC-3 prostate, 23.8%; in the assay with SK-MEL-5 melanoma it was 8.31% (active); in the assay on UACC-62 melanoma, 17.4%. For the same molecule, the growth in the assay on LOX IMVI melanoma was 8% (active); with SK-MEL-28 melanoma it was 52.1%.
Take `Cc1ccc(-c2nn(-c3ccccc3)cc2C=C2C(=O)ON=C2C(C)C)cc1`: the growth is 88.1% in the assay on DU-145 prostate; 34.2% with K-562 leukemia; 85.2% in the assay with MALME-3M melanoma; 97.3% with MDA-MB-231 breast; 89.9% in the assay on RXF 393 renal; 94.8% with SF-268 CNS. The growth in the assay with SF-295 CNS is 96.8%; in the assay with SF-539 CNS it was 83.6%; in the assay on UACC-257 melanoma, 96.4%; in the assay on M14 melanoma, 65.8%; in the assay with HCT-15 colon, 63%; with HT29 colon, 44.5%. Also, the growth in the assay on SNB-75 CNS was 70.3%; in the assay on SNB-19 CNS it was 78.4%; in the assay on U251 CNS, 52.4%; with PC-3 prostate it was 63.5%; with SK-MEL-5 melanoma, 87.1%; with UACC-62 melanoma, 75.8%. The results for the growth with LOX IMVI melanoma and in the assay on SK-MEL-28 melanoma were 2% (active) and 88.7%, respectively.
With `Cc1ccccc1NC(=O)c1sc2nc(C)c(C(=O)/C=C/c3ccccc3)cc2c1N`, the growth in the assay on DU-145 prostate was 10.5%; with K-562 leukemia, 13%; in the assay on MALME-3M melanoma, 59.7%; with MDA-MB-231 breast it was 3.85% (active); in the assay with RXF 393 renal it was -26.7% (active); with SF-268 CNS, 11.8%. Further, the growth was 14% with SF-295 CNS; -34.4% (active) in the assay with SF-539 CNS; 68.5% in the assay with UACC-257 melanoma; 4.85% (active) with M14 melanoma; -1.44% (active) with HCT-15 colon; -5.48% (active) in the assay on HT29 colon. The growth in the assay with SNB-75 CNS was -7.36% (active); in the assay on SNB-19 CNS it was 2.8% (active); in the assay with U251 CNS it was -35% (active); in the assay with PC-3 prostate, 29%; in the assay on SK-MEL-5 melanoma, 17.7%; in the assay with UACC-62 melanoma, 7.17% (active). The growth with LOX IMVI melanoma was -85.9% (active); with SK-MEL-28 melanoma, 42%.
`N#C/C(=C\c1ccc2ccccc2c1)c1cc2ccccc2[nH]1`: the growth in the assay with DU-145 prostate was 59.5%; in the assay on K-562 leukemia, 19.4%; in the assay on MALME-3M melanoma, 45%; in the assay with MDA-MB-231 breast, 41.5%; in the assay on RXF 393 renal, 29.3%; with SF-268 CNS, 54.2%. In addition, the growth in the assay on SF-295 CNS was 33%; in the assay on SF-539 CNS, 32.9%; in the assay on UACC-257 melanoma it was 63.2%; in the assay with M14 melanoma, 18%; in the assay with HCT-15 colon, 22.5%; in the assay with HT29 colon it was 10.9%. Further, the growth with SNB-75 CNS is 35.6%; in the assay on SNB-19 CNS it was 43.8%; in the assay on U251 CNS, 27.8%; in the assay on PC-3 prostate, 33%; in the assay with SK-MEL-5 melanoma, 35.3%; with UACC-62 melanoma, 32.2%. Moreover, the results for the growth in the assay on LOX IMVI melanoma and with SK-MEL-28 melanoma were 32.3% and 55.3%, respectively.
